In PubChem BioAssay (NCATS):
Inconclusive results are not listed. Values without a mark were called inactive. Calls of active or inactive are those of the source. The call rests on the fitted dose curve; in most records, active means well fitted inhibition curve with a large enough effect; inconclusive means small, poorly fitted or top-dose-only effect; inactive means no such curve, though single readings can be large or run the other way.

These compounds were tested against Retinaldehyde dehydrogenase 3 (Homo sapiens) (UniProt P47895) (assay: qHTS for Inhibitors of the Aldehyde Dehydrogenase Family (ALDH1A3) Primary screen (AID 2061315;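 further: plate controls were DMSO vehicle for no effect and reference inhibitor for full effect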)). Conditions: ALDH inhibition qHTS; series mostly up to 56 µM; activity change, negative = inhibition: at the top concentration.

Structure (SMILES)	activity change, negative = inhibition	Potency
Cc1ccc(NS(=O)(=O)c2ccc(-c3ccccc3)cc2)cc1C	7.57%	
Fc1ccc(-c2ccc(CNc3nc(-c4ccccc4C(F)(F)F)nc4ccccc34)cc2)cc1	-13.3%	
COc1ccc(-c2cnc(N3CCC(C(N)=O)CC3)s2)cc1OC	-10.6%	
CCOc1ccc(CCNC(=O)CN(C)C)cc1OCC	-5.03%	
O=C(Nc1ccc2ccccc2c1)Nc1nnc(-c2ccccn2)s1	3.93%	
CC(C)c1ccc(NC(=O)C(c2ccccc2)N(C)C(=O)Cc2c[nH]c3ccccc23)cc1 (stereo not given)	9.15%	
O=c1c2ccccc2nc2sc(Nc3ccc(Oc4ccccc4)cc3)nn12	3.45%	
O=C(O)c1ccc(O)c2ncc(N3CCCN(CCc4ccncc4)CC3)cc12	2.47%	
O=C1c2ccccc2C(=O)N1c1ccc2ccccc2n1	5.32%	
COc1ccc(Cn2c(C)nnc2-c2cnn(C)c2N)cc1OC	2.77%	
COc1cc(C(N)=O)nc(-c2ccccn2)c1O	11.7%	
COc1cc(O)c([C@H](CC(=O)N2CC(C)CC(C)C2)c2ccc3c(c2)OCO3)c(OC)c1 (stereo not given in full)	9.52% [at 114 µM]	
Cc1c(P(=S)(c2ccccc2)c2ccccc2)c2ccccc2n1C/C=C/c1ccccc1	5.22%	
N#Cc1nc(-c2cccc3ccccc23)oc1Nc1ccccc1	-17.3%	
CN1CCN(c2cccc(Nc3nn4c(=O)c5ccc(Br)cc5nc4s3)c2)CC1	4.23%	
Cc1cc(C)nc(NC(=S)N2CCN(c3cccc(OC(F)(F)F)c3)CC2)c1	0.274%	
CC(C)(C)c1ccc(C(=O)Nc2ccc(-c3nc4ccccc4[nH]3)cc2)cc1	6.42%	
O=S(=O)(Nc1nccs1)c1ccc(NCc2cccc(Br)c2O)cc1	12.9%	
Cc1cc(C=CC#N)cc(C)c1Nc1nc(Nc2ccc3scnc3c2)c2[nH]cnc2n1	-3.98%	
Cc1ccsc1CN(C)c1ncnc2ccc(-c3ccc4c(c3)OCO4)cc12	0.0614%	

Structure (SMILES)	activity change, negative = inhibition	Potency
O=C(NCc1nnc(C(=O)Nc2ccc(C(F)(F)F)cc2Cl)o1)c1ccccc1	19.9%	
CN1CCN(c2ccc(CNc3nn4c(=O)c5ccccc5nc4s3)cc2)CC1	-0.789%	
O=C(O)c1ccc(-c2ccc(NC(=O)c3cccs3)cn2)cc1	10.1%	
O=C1CCCC2=C1C1(CCOCC1)N=C(Nc1nc3ccccc3o1)N2	5.79%	
COc1cc(/C=C2/C(=O)Nc3ccccc32)cc(OC)c1O	6.41%	
CC(=O)Nc1sc2c(c1-c1ccc(OC(F)(F)F)cc1)CCNC2	-15.3%	
CC(Nc1ncnc2ccc(-c3ccc4c(c3)OCO4)cc12)c1ccco1 (stereo not given)	0.0591%	
Cc1csc(CNc2ncnc3ccc(-c4ccc(CO)o4)cc23)n1	4.57%	
COC(=O)C1C(CC(C)=O)C=CC(O)C12Oc1cc(C)cc(O)c1C2=O (stereo not given)	-12.4%	
NC(=O)C1CCN(c2ncnc(-c3ccc4c(c3)OCCCO4)n2)CC1	-10.2%	
O=C1CCCC2=C1C(c1ccn[nH]1)N=C(Nc1nc3ccccc3o1)N2 (stereo not given)	0.0027%	
CSC(Cc1ccc(Cl)cc1)C(=O)Nc1ccc(Cl)cc1C(=O)O (stereo not given)	1.31%	
C[C@H](NC(c1ccc(F)cc1)c1ccc2cccnc2c1O)c1ccccc1 (stereo not given in full)		inactive
COc1ccc(C2c3c(nc(CCc4ccccc4)[nH]c3=O)Oc3ccc4ccccc4c32)cc1OC (stereo not given)	-7.47%	
COc1ccc(-c2ccc3ncnc(NCc4cccs4)c3c2)cc1OC	-1.29%	
Cn1ccc2cc(-c3csc(N4CCC(C(N)=O)CC4)n3)ccc21	-5.82%	
COc1cccc(CNc2ccc(S(=O)(=O)Nc3cccc4ccccc34)cc2)c1O	-13.5%	
O=C1CCc2cc([S+](=O)([O-])Nc3ccc(N[S+](=O)([O-])c4ccc5c(c4)CCC(=O)N5)cc3)ccc2N1	-1.85%	
Oc1ccc(CNc2ccc(F)cc2Cl)c2cccnc12	-29.8%	
CN(C)c1ccc2c(=O)n3nc(Nc4ccc5c(c4)CCC5)sc3nc2c1	-0.89%	
